About 670 (0.2%) of roughly 330,000 compounds were called active. The full list was thinned out, with actives kept by preference. Values without a mark were called inactive.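 The calls were made as follows: active = activity change below a set negative limit, meaning inhibition stronger than a set level (cut at about -70% in these data); inconclusive = activity change between two set negative limits; inactive = the rest.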
Each molecule was assayed against Thyrotropin receptor (Homo sapiens) (UniProt P16473) (assay: Antagonists of the Thyroid Stimulating Hormone Receptor: HTS campaign). Details: TSHR-expressing cells, TSH-stimulated cAMP HTRF, 2 h; at 11.5 µM; active compounds read low.
Sequence of Thyrotropin receptor (Homo sapiens) (P16473 whole entry, looked up): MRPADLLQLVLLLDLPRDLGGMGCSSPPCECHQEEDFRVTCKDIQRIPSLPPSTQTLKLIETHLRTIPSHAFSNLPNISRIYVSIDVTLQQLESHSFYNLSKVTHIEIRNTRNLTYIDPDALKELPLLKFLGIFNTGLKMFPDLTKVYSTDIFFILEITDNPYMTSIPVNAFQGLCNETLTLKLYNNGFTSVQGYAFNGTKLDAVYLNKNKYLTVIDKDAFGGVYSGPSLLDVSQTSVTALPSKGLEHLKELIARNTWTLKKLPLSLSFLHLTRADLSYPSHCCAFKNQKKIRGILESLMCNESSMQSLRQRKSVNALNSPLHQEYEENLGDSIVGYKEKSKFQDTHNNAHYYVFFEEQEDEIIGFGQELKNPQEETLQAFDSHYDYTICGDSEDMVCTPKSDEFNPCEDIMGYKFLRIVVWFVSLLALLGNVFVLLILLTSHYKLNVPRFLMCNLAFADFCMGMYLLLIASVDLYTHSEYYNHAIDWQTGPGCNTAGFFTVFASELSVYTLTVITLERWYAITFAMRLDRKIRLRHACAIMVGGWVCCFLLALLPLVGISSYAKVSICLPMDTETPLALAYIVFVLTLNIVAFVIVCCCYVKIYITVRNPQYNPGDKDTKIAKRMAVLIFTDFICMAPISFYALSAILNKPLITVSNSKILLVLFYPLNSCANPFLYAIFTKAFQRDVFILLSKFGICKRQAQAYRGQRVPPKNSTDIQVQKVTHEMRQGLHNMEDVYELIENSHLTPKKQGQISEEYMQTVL
Summary of the method: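 Cell-based HTRF cAMP assay; TSHR cells + compound, TSH EC80 (4nM final), 2 h, 37 deg C. Lysis with anti-cAMP cryptate and cAMP-d2, 30 min RT, read 665/620 nm.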
% is scaled to controls: 0 for no effect and ±100 for the full control effect.

Row | SMILES | activity change, negative = inhibition
1 | CCOC(=O)[C@H]1[C@H]2COc3ccc(C)cc3[C@@H]2N2C(=O)CN(Cc3ccc(F)cc3)C(=O)[C@@]12C | -7.74%
2 | CCOC(=O)c1ccc(NC(=O)c2nc[nH]c2C(=O)N[C@@H](CCCCNC(=O)OC(C)(C)C)C(=O)OC(C)(C)C)cc1 | -6.71%
3 | COc1ccc(S(=O)(=O)n2cnc3ccccc32)c(C)c1 | -81.3% (active)
4 | CN(C)c1cc2c(Nc3ccc4c(cnn4Cc4ccccc4)c3)ncnc2cn1 | -17.2%
5 | O=C(CN1C(=O)CSC1=O)N1CCCC(Nc2ccc(F)cc2)C1 (stereo not given) | -1.23%
6 | COC(=O)c1ccc(COC(=O)c2c(C)nn(Cc3ccccc3Cl)c2Cl)o1 | -21.4%
7 | COc1cc(OC)cc(C(=O)NNC(=O)CNC(=O)c2ccc(Br)o2)c1 | -4.32%
8 | Cc1ccc(S(=O)(=O)NCCCn2ccnc2)cc1C(=O)NC(C)C | -0.615%
9 | CCC1SC2=NCCN2C1(O)c1ccc(Cl)cc1 (stereo not given) | 6.43%
10 | O=[N+]([O-])c1cc(Br)c(O)c(/C=N/Nc2nc3ccccc3s2)c1 | -87.3% (active)
11 | COc1cc(OC)c(S(=O)(=O)Nc2ccccc2C(=O)O)cc1S(=O)(=O)Nc1ccccc1C(=O)O | -2.52%
12 | O=C(Nc1ccc(-c2cscn2)cc1)C1CCCN(Cc2ccc(CO)o2)C1 (stereo not given) | 14.3%
13 | CCOC(=O)C1(Cc2ccccc2C)CCCN(C(=O)CN2C(=O)CSC2=O)C1 (stereo not given) | 28.6%
14 | CC/C(=N/Nc1ccccc1)c1cnnc(SC)n1 | -5.85%
15 | O=C(COC(=O)COc1cccc(F)c1)NCC1CCCCC1 | 8.58%
16 | CCn1nc(C(=O)NNC(=O)C2CSC3(C)CCC(=O)N23)c2ccccc2c1=O (stereo not given) | 6.6%
17 | CC12CCC(C(=O)N(NC(=O)c3ccccc3O)C1=O)C2(C)C (stereo not given) | 68.7%
18 | Oc1c(Cl)cc(Cl)c(Cl)c1Cc1c(O)c(Cl)cc(Cl)c1Cl | -103% (active)
19 | COc1cccc(CCNC(=O)COc2cccc3c2OC(C)(C)C3)c1 | -10.3%
20 | CCOC(=O)C1(Cc2ccccc2C)CCCN(C(=O)c2ccc(COC)o2)C1 (stereo not given) | 26.3%
21 | Cc1cc(C(=O)N/N=C/c2cc([N+](=O)[O-])cc(C)c2O)n[nH]1 | 13.9%
22 | CC(CCc1ccccc1)NCC(O)c1cccc([N+](=O)[O-])c1 (stereo not given) | 9.45%
23 | CCN(CC)C(=O)CSc1nnc(-c2ccc(S(=O)(=O)NCc3ccccc3Cl)cc2)o1 | -13.6%
24 | CSc1ccc(CNC(=O)c2ccc(NC(=O)C3=CSCCO3)cc2)cc1 | 17.8%
25 | Cc1cccc(N2CCC(NCc3c(C(=O)N4CCCCC4)nc4c(C)cccn34)CC2)c1 | 4.5%

Row | SMILES | activity change, negative = inhibition
26 | CC(=O)N1c2ccc(S(=O)(=O)NCCC(=O)N(C)C3CCCCC3)cc2CC1C (stereo not given) | 4.56%
27 | CN(C)c1ccc(CNC(=O)CN2C(=O)COc3ccc(S(=O)(=O)N4CCCC4)cc32)cc1 | -5.17%
28 | CC1(C)CC(CCC(=O)Nc2ccccc2Cl)C(=O)O1 (stereo not given) | 13.5%
29 | Nc1ccc(Nc2cc(O)c3ncccc3c2)cc1 | -16%
30 | Cc1ccc(Nc2nc(N)nc(CN3CCN(Cc4ccccc4)CC3)n2)cc1Cl | 5.19%
31 | CCN(CC(=O)Nc1ccccc1C(F)(F)F)C(=O)CSCc1c(C)noc1C | 4.59%
32 | O=c1cc(-c2ccccc2)[nH]c2nc(Cl)ccc12 | -13.7%
33 | COc1cc(NC(=O)c2ccccc2NS(=O)(=O)c2ccc(Cl)s2)cc(OC)c1 | -75.8% (active)
34 | O=C(O)CCn1cc(/C=C/C(=O)c2ccc(Cl)cc2)c(-c2cccc(Br)c2)n1 | -11.6%
35 | CS(=O)(=O)N(CC(=O)Nc1ccc(Cl)c(Cl)c1)C1CCCCC1 | 15.8%
36 | CNC(=S)N1CCC(NC(=O)C(Cc2ccc(F)cc2)NC(C)=O)CC1 (stereo not given) | -6.46%
37 | Cc1cc(=O)oc2c(C)c(OC(C)C(=O)NC3CCN(Cc4ccccc4)CC3)ccc12 (stereo not given) | -2.61%
38 | Cc1c(C)n2c(SCC(=O)NC3CCCC3)nnc2[nH]c1=O | -8.74%
39 | COc1cccc(CNS(=O)(=O)c2ccc3c(c2)CC(C)N3C(C)=O)c1 (stereo not given) | -6.62%
40 | CC(=O)Oc1ccccc1C(=O)Nc1ncc([N+](=O)[O-])s1 | -80.5% (active)
41 | CC(NC(=O)c1cc(=O)[nH]c2ccccc12)c1ccc(F)cc1F (stereo not given) | -93% (active)
42 | CN(C(=O)C1CCN(c2ncnc3c2nc2n3CCCCC2)CC1)C1CCCCC1 | 1.35%
43 | [O-][n+]1onc2c1CCc1[nH]c(-c3ccccc3)nc1-2 | -36.4%
44 | O=C(Nn1c(SCc2ccc([N+](=O)[O-])cc2)nc2ccccc2c1=O)c1ccc(F)cc1 | -74.2% (active)
45 | CCOc1ccc(/C=N/OCC(=O)NCc2cccs2)cc1 | -4.83%
46 | Cc1cccc(C)c1NC(=O)CSc1nc2c([nH]1)c(=O)n(C)c(=O)n2C | -2.1%
47 | O=C(CC(O)(C(F)(F)F)C(F)(F)F)Nc1ccc(Cl)c(Cl)c1 | -74.6% (active)
48 | c1n[nH]c(NCc2ccc3c(c2)OCO3)n1 | 5.91%
49 | Cc1ccc(CN2CCNC(=O)C2CC(=O)NCc2csc(C(C)C)n2)cc1 (stereo not given) | 12.6%
50 | CC(C)C[C@H](NC(=O)[C@H](O)[C@H](N)Cc1ccccc1)C(=O)O | -6.27%

Source: PubChem BioAssay AID504810 (National Center for Advancing Translational Sciences (NCATS), 2011)
